Assay results as given in PubChem BioAssay (NCATS).
Records with an inconclusive call do not appear. Entries that show only a call come without a potency. A number with no mark means an inactive call. Active and inactive are the calls of the source. Calls follow the shape of the dose curve; as a rule, active = well fitted inhibition curve with a large enough effect; inconclusive = small, poorly fitted or top-dose-only effect; inactive = flat fitted curve, though single readings scatter.

Experiments:
[1] = qHTS profiling for inhibitors of Plasmodium falciparum proliferation (AID 504749); also: nearly all actives have a fitted effect of over 60% in size; conditions: P. falciparum in erythrocytes, SYBR Green DNA, 72 h
In short: (§1)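 Infected RBCs, 0.3% parasitemia/2.5% Hct final; cpd 72 h, 37 C, 5% CO2; lysis buffer with saponin/triton/SYBR Green I, o/n RT dark; FI 485/535; norm. to artemisinin (0.29 uM) and DMSO.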

3D7 = assay: as above; conditions: P. falciparum in erythrocytes, SYBR Green DNA, 72 h; series mostly up to 28.7 µM
In short: as §1

AA1029 = assay: as above; conditions: P. falciparum in erythrocytes, SYBR Green DNA, 72 h; series mostly up to 28.7 µM
In short: as §1

AS120 = assay: as above; conditions: P. falciparum in erythrocytes, SYBR Green DNA, 72 h; series mostly up to 28.7 µM
In short: as §1

ATS189 = assay: as above; conditions: P. falciparum in erythrocytes, SYBR Green DNA, 72 h; series mostly up to 28.7 µM
In short: as §1

ATS95 = assay: as above; conditions: P. falciparum in erythrocytes, SYBR Green DNA, 72 h; series mostly up to 28.7 µM
In short: as §1

C2A = assay: as above; conditions: P. falciparum in erythrocytes, SYBR Green DNA, 72 h; series mostly up to 28.7 µM
In short: as §1

CP185 = assay: as above; conditions: P. falciparum in erythrocytes, SYBR Green DNA, 72 h; series mostly up to 28.7 µM
In short: as §1

CP191 = assay: as above; conditions: P. falciparum in erythrocytes, SYBR Green DNA, 72 h; series mostly up to 28.7 µM
In short: as §1

CP192 = assay: as above; conditions: P. falciparum in erythrocytes, SYBR Green DNA, 72 h; series mostly up to 28.7 µM
In short: as §1

CP194 = assay: as above; conditions: P. falciparum in erythrocytes, SYBR Green DNA, 72 h; series mostly up to 28.7 µM
In short: as §1

7G8 = assay: as above; conditions: P. falciparum in erythrocytes, SYBR Green DNA, 72 h; series mostly up to 28.7 µM
In short: as §1

[2] = at 28.7 µM (top of the series), parasite line A
[3] = at 28.7 µM (top of the series), parasite line B
[4] = at 12.8 µM (top of the series), parasite line A
[5] = at 12.8 µM (top of the series), parasite line B
Potency is read from the fitted curve at half-maximal effect.

| Structure (SMILES) | activity, negative = inhibition [1, 2] [%] | activity, negative = inhibition [1, 3] [%] | Potency (3D7) | Potency (AA1029) | Potency (AS120) | Potency (ATS189) | Potency (ATS95) | Potency (C2A) | Potency (CP185) | Potency (CP191) | Potency (CP192) | Potency (CP194) | activity, negative = inhibition [1, 4] [%] | activity, negative = inhibition [1, 5] [%] | Potency (7G8) | Potency ([1]; parasite line A) | Potency ([1]; parasite line B) |
| --- | --- | --- | --- | --- | --- | --- | --- | --- | --- | --- | --- | --- | --- | --- | --- | --- | --- |
| N[C@H](Cc1c[nH]c2ccccc12)C(=O)O | 7.64 | 6.56 | inactive | inactive | inactive | inactive | inactive | inactive | inactive | inactive | inactive | inactive | – | – | – | – | – |
| CC(=O)c1ccc2c(c1)N(CCCN1CCC(CCO)CC1)c1ccccc1S2 | – | – | inactive | inactive | inactive | inactive | inactive | inactive | inactive | inactive | inactive | – | -2.26 | 0.0996 | – | – | – |
| CCN(CC)CCOC(=O)C(c1ccccc1)C1CCCCC1 (configuration not stated) | 0.689 | -1.84 | inactive | – | inactive | inactive | – | inactive | inactive | inactive | inactive | – | – | – | – | – | – |
| CN1CCN(CCCN2c3ccccc3Sc3ccc(S(=O)(=O)N(C)C)cc32)CC1 | – | – | – | inactive | – | 3.55 µM (active) | – | – | inactive | 3.98 µM (active) | inactive | inactive | 5.01 | -5.83 | 0.891 µM (active) | – | – |
| CCN1CCN(c2cc3c(cc2F)c(=O)c(C(=O)O)cn3C2CC2)CC1 | -8.55 | -3.41 | inactive | inactive | inactive | inactive | inactive | inactive | inactive | inactive | inactive | inactive | – | – | – | – | – |
| CC[N+](CC)(CCNC(=O)C(=O)NCC[N+](CC)(CC)Cc1ccccc1Cl)Cc1ccccc1Cl | – | – | – | 2.82 µM (active) | 1 µM (active) | 2.24 µM (active) | 2.82 µM (active) | 10 µM (active) | 1.58 µM (active) | 4.47 µM (active) | – | 2.39 µM (active) | – | – | 7.94 µM (active) | 1.12 µM (active) | 0.794 µM (active) |
| CC(=O)N/N=C/c1ccc([N+](=O)[O-])o1 | – | – | inactive | – | 7.08 µM (active) | inactive | – | – | – | – | inactive | inactive | – | – | 7.94 µM (active) | 1.12 µM (active) | 12.6 µM (active) |
| CCCN1CCCC[C@H]1C(=O)Nc1c(C)cccc1C | 9.76 | 10.7 | inactive | inactive | inactive | inactive | inactive | inactive | inactive | inactive | inactive | inactive | – | – | – | – | – |
| CN(C)CCOc1ccccc1Cc1ccccc1 | -13.9 | -12.1 | inactive | 7.94 µM (active) | 1.78 µM (active) | – | – | – | – | – | inactive | – | – | – | – | – | – |
| Oc1c(I)cc(Cl)c2cccnc12 | – | – | inactive | – | 10 µM (active) | 12.6 µM (active) | inactive | 11.2 µM (active) | 11.2 µM (active) | 11.2 µM (active) | – | inactive | – | – | – | 8.91 µM (active) | 8.91 µM (active) |
| C[C@@H](CN(C)C)CN1c2ccccc2Sc2ccccc21 | – | – | inactive | inactive | inactive | inactive | inactive | inactive | inactive | – | inactive | – | 1.53 | 7.77 | – | – | – |
| Cc1c(C)n(Cc2ccccc2)c2ccc(C(=O)OCCN(C)C)cc12 | 11.1 | -2.16 | inactive | inactive | inactive | inactive | inactive | inactive | inactive | inactive | inactive | inactive | – | – | – | – | – |
| CCOC(=O)COc1ccc2c(C)c(CCN(CC)CC)c(=O)oc2c1Cl | – | -29.4 | inactive | inactive | – | inactive | inactive | – | inactive | – | inactive | inactive | – | – | inactive | 3.55 µM (active) | – |
| CCN(CC)C(=O)/C(C#N)=C/c1cc(O)c(O)c([N+](=O)[O-])c1 | -3.14 | -7.95 | – | inactive | inactive | inactive | inactive | inactive | inactive | inactive | inactive | inactive | – | – | 14.1 µM (active) | – | – |
| CC(O)C(=O)O (configuration not stated) | 1.12 | 5.39 | – | inactive | inactive | inactive | – | inactive | inactive | inactive | inactive | inactive | – | – | inactive | – | – |
| CC(C)(C(=O)c1cccnc1)c1cccnc1 | – | – | inactive | inactive | inactive | inactive | inactive | inactive | inactive | inactive | inactive | inactive | -8.96 | -23.5 | – | – | – |
| O=C(N/N=C/c1ccccc1O)c1ccncc1 | – | – | – | 11.2 µM (active) | 4.47 µM (active) | – | – | 11.2 µM (active) | – | – | – | – | – | – | 8.91 µM (active) | 6.31 µM (active) | 11.2 µM (active) |
| CCCCN1CCCC1C(=O)Nc1c(C)cc(C)cc1C (configuration not stated) | -15.8 | -3.59 | inactive | inactive | inactive | inactive | inactive | inactive | inactive | inactive | inactive | inactive | – | – | – | – | – |
| CN1CCN(C(c2ccccc2)c2ccccc2)CC1 | – | – | inactive | – | inactive | inactive | – | inactive | inactive | inactive | inactive | – | 3.5 | -5.02 | – | – | – |
| COCc1c(C(C)C)nc(C(C)C)c(/C=C/[C@@H](O)C[C@@H](O)CC(=O)O)c1-c1ccc(F)cc1 | -9.49 | -12.9 | inactive | inactive | inactive | inactive | inactive | inactive | inactive | inactive | inactive | inactive | – | – | – | – | – |
| CN(C(=O)CN(CCO)CC(=O)N(C)C(C)(C)Cc1ccccc1)C(C)(C)Cc1ccccc1 | – | – | inactive | inactive | – | – | inactive | inactive | inactive | inactive | inactive | – | 4.12 | -5.35 | 3.16 µM (active) | – | – |
| Cc1cc(O)c(C(C)C)cc1Cl | 0.647 | 11.2 | inactive | inactive | inactive | inactive | inactive | inactive | inactive | inactive | inactive | inactive | – | – | – | – | – |
| CCCCOc1cc(C(=O)NCCN(CC)CC)c2ccccc2n1 | – | – | inactive | inactive | inactive | inactive | inactive | inactive | inactive | – | inactive | inactive | 7.49 | 7.29 | – | – | – |
| C[C@H]1C[C@H]2[C@@H]3CCC4=CC(=O)C=C[C@]4(C)[C@@]3(Cl)[C@@H](O)C[C@]2(C)[C@@]1(O)C(=O)CO | 2.21 | 13.1 | inactive | inactive | inactive | inactive | inactive | inactive | inactive | inactive | inactive | inactive | – | – | – | – | – |
| O=c1c(-c2ccccc2)c1-c1ccccc1 | – | – | 11.2 µM (active) | – | – | 10 µM (active) | – | – | – | – | – | – | – | – | 8.91 µM (active) | 11.2 µM (active) | 10 µM (active) |
| c1ccc(OCc2ccc(CCCN3CCOCC3)cc2)cc1 | 3.42 | 8.4 | inactive | inactive | inactive | inactive | inactive | inactive | inactive | inactive | inactive | inactive | – | – | – | – | – |
| CCN1CCC[C@H]1CNC(=O)c1c(OC)ccc(Br)c1OC | 12.1 | 10 | inactive | – | inactive | inactive | inactive | inactive | inactive | inactive | inactive | inactive | – | – | inactive | – | – |
| CCCCCCCCCCCCCCCCOP(=O)([O-])OCC[N+](C)(C)C | -1.43 | 12.3 | inactive | inactive | inactive | inactive | inactive | inactive | inactive | inactive | inactive | inactive | – | – | – | – | – |
